Bioassay records as filed in PubChem BioAssay.
The list is not random: actives were taken first. Their share in the collection is about 11%.
PNC inhibitor = perinucleolar compartment assembly inhibition; PC3M PTB-GFP, PNC prevalence imaging, 16 h; active compounds read low; activity change (PNC), negative = inhibition, % at 10 µM; actives 3.1% (n = 140,000);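 active = readout at or below -70, meaning at least 70% loss of cells showing the perinucleolar compartment, a nuclear body marking cancer cells; inconclusive = readout between -30 and a set limit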;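 note: plate controls were DMSO wells for no effect and camptothecin positive control wells for full effect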
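PC3M cells stably expressing PTB-GFP, 750–1000 cells/well, treated 16 h at 37 °C with compound (23 nl of library stock), in duplicate. After paraformaldehyde fixation and Hoechst stain, imaged at 20x; PNC prevalence scored by image analysis.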
ALDH1A1 block = inhibitors of human aldehyde dehydrogenase 1A1 | P00352 | Purified ALDH1A1, NADH fluorescence, propionaldehyde substrate | Potency, µM (series often up to 75.3 µM), without a hit: at the highest dose activity, negative = inhibition, actives largely listed as inhibitors | actives 7.3% (n = 220,000);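 note: potency is the fitted concentration of half-maximal effect; plate controls were no enzyme wells and a reference inhibitor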
HPGD block = blocks human HPGD enzyme activity; P15428; purified HPGD, NADH fluorescence kinetic, PGE2 substrate; Potency, µM, for inactives: top-dose activity change, negative = inhibition, hits mostly inhibitors; actives 4.3% (n = 150,000); AID 894; note: potency is the fitted concentration of half-maximal effect
Target sequence (P15428 whole entry, looked up): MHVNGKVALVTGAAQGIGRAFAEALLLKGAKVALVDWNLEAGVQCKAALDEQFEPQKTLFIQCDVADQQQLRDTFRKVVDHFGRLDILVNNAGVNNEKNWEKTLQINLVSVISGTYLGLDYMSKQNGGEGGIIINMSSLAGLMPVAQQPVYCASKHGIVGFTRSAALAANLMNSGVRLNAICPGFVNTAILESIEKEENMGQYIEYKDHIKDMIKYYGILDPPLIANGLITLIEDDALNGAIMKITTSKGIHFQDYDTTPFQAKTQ
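20 nM HPGD preincubated 15 min at room temperature with compound in 50 mM Tris-HCl pH 8, 0.01% Tween 20. Started with 1 mM NAD+ and 30 uM prostaglandin E2; NADH fluorescence (360/450 nm) read 5 times over 30-s intervals, last minus first.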
Starred values were filed as active, the others as inactive; ? = inconclusive; · = no result given; [ ] = remark or other dose. Unless noted, calls come from the whole dose curve; as a rule, active = well fitted inhibition curve with a large enough effect (not every such curve was filed as active); inconclusive = small, poorly fitted or top-dose-only effect, or another doubt; inactive = no such curve, though single readings can be large or run the other way. Unless noted, % is set by controls: 0 for no effect and ±100 for the full control effect.

SMILES	PNC inhibitor	ALDH1A1 block	HPGD block
C/C(Cl)=C\Cn1c(Nc2ccc(C)cc2)nc2c1c(=O)n(C)c(=O)n2C	-95*	?	-7%
Cc1ccc(NC(=O)CNc2ccc(N3CCOCC3)cc2)cc1S(=O)(=O)N(C)C	·	10µM*	·
O=c1c2cc([N+](=O)[O-])ccc2nc(CN2CCN(c3ccccn3)CC2)n1-c1ccccc1F	·	14µM*	·
Cc1ccc[n+](CC(=O)Nc2nc3ccccc3s2)c1	·	14µM*	·
CCCC1CCc2c(sc(N)c2C(N)=O)C1 (stereo not drawn)	-13	10µM*	-12%
CN(Cc1cccc(Cl)c1Cl)C(=O)c1ccc(NC(=O)CC#N)cc1	16	-15%	18µM*
Cc1nnc(SCC(=O)Nc2nccs2)n(N)c1=O	·	1%	·
CCOCC(=O)Nc1nnc(COc2ccc(Cl)cc2)s1	-22	3.5µM*	11µM*
Cc1ccccc1N1CCN(C(=O)c2ccccc2NC(=O)C2CC=CCC2C(=O)O)CC1 (stereo not drawn)	-17	12%	-2%
CCOc1ccc(NC(=O)c2cccc(OC(=S)N3CCOCC3)c2)cc1	·	-5%	·
O=C(CN1CCN(c2ccccc2)CC1)Nc1ccccc1Cl	·	0%	·
CC1CCc2ccccc2N1C(=N)N(C)C (stereo not drawn)	·	4%	·
c1ccc(C2=Nc3ccccc3SC2c2nc3ccccc3[nH]2)cc1 (stereo not drawn)	-3	?	35µM*
COCCC(=O)N1CCCC(CCC(=O)NCc2ccc(F)c(F)c2)C1 (stereo not drawn)	·	2%	·
Cc1nc(N2CCN(C)CC2)[nH]c(=O)c1Cc1cccc2ccccc12	-2	?	-14%
O=C1C2CC=CCC2C(=O)N1CC1CCCO1 (stereo not drawn)	-30	-9%	-5%
Cc1occc1C(=O)Nc1cccc(C(F)(F)F)c1	26	-2%	-17%
Cc1ccc2c(CSc3nc4ccccc4c(=O)n3CCCO)cc(=O)oc2c1C	-2	13µM*	?
CC(C)(C)SCCNC(=O)c1ccc(Cl)c([N+](=O)[O-])c1	57	?	28µM*
CCNc1nc(NC(C)C)nc(N(C#N)CCOc2ccc(Cl)cc2Cl)n1	-9	-1%	-17%
COc1cccc(Cn2c(=O)c(-c3ccc(F)cc3)nc3cncnc32)c1	·	3%	·
O=C(NNC(=O)C1CCCO1)c1ccc(Cl)cc1 (stereo not drawn)	8	2%	-16%
O=c1c(CCc2ccccc2)nc2cnc(Oc3cccc(Cl)c3)nc2n1C[C@H]1CCCO1	·	?	-4%
N#Cc1nc(-c2ccco2)oc1N1CCC(Cc2ccccc2)CC1	-13	?	?
Cc1cc([N+](=O)[O-])c(C)cc1-c1ccc(/C=N/NC(=O)Cn2nnnc2N)o1	·	15µM*	·
SMILES	PNC inhibitor	ALDH1A1 block	HPGD block
Cc1ccc(S(=O)(=O)N/N=C/c2cccn2-c2ccc(Cl)cc2)cc1	56	0%	-20%
O=C(COC(=O)C1CC(=O)N(C2CCCCC2)C1)c1ccc(F)cc1 (stereo not drawn)	-4	-12%	-7%
CCCCS(=O)Cc1ccccc1 (stereo not drawn)	5	3%	0%
COc1cccc2cc(C(=O)N3CCC(C)CC3)c(=O)oc12	26	?	13µM*
O=C(CSc1nc2ccsc2c(=O)n1Cc1ccc(C(=O)O)cc1)NCc1ccco1	-113*	6%	20µM*
CC(C)NC(=O)CN1C(=O)c2ccccc2S1(=O)=O	·	-3%	·
N#CC1=C(N)OC2=C(C(=O)CCC2)C1c1ccc(OC(=O)N2CCOCC2)cc1 (stereo not drawn)	1	-13%	-11%
Cc1[nH]c(C)c2c(=O)n(Cc3ccc(Cl)cc3)ncc12	·	1%	·
CC(=O)Nc1ccc(C(=O)/C=C/c2ccco2)cc1	86	?	-27%
COC(=O)C(C)n1cnc2c(nnn2Cc2ccc(Cl)cc2)c1=O (stereo not drawn)	-4	-5%	28µM*
CCOC(=O)CCn1c(=O)c2c(nc(Br)n2Cc2ccccc2)n(C)c1=O	24	?	-22%
CC(C)c1ccccc1NC(=S)NCCCn1ccnc1	·	6%	·
Cc1cc2c(nc1C)CCCN2C[C@H](C)O/N=C\[C@@H](C)[C@H](OCc1ccccc1)C(C)C	·	-14%[13.5 µM]	·
O=C1C=C(NCc2ccncc2)CC(c2ccccc2)C1 (stereo not drawn)	-1	-11%	-4%
CCCCN(C(=O)/C=C/c1ccco1)c1c(N)n(CCC)c(=O)[nH]c1=O	·	-2%	·
O=C(Nc1ccc(S(=O)(=O)NC2=NCCCCC2)cc1)c1ccc(=O)[nH]c1	·	1%	·
Cc1ccc(S(=O)(=O)n2[nH]c(=O)cc2N)cc1	·	3%	·
CCOC(=O)c1c(NC(=S)NCCc2ccccc2)sc2c1CC(C(C)C)OC2 (stereo not drawn)	?	25µM*	-9%
Cc1cccc(Nc2nnc(SCC(=O)Nc3ccc(C(=O)O)cc3)s2)c1	·	4%	·
O=Cc1ccc(Cl)cc1	·	-1%	-4%
Nn1cnc2c(c1=O)C1(CCCCC1)Cc1ccccc1-2	?	?	2%
COc1ccc([N+](=O)[O-])cc1COc1cc(C)cc2oc(=O)cc(-c3ccccc3)c12	?	2µM*	-23%
CN(C)S(=O)(=O)c1ccc(/C(O)=C2/C(=O)C(=O)N(Cc3cccnc3)C2c2ccncc2)cc1 (stereo not drawn)	-9	14µM*	-13%
COc1ccccc1-c1nnc(SCC(=O)NC2CCCCC2)o1	40	7%	-18%
COc1ccc(/C=C(\CC(=O)O)c2nc3ccccc3o2)cc1	·	-11%	·
SMILES	PNC inhibitor	ALDH1A1 block	HPGD block
O=C(COC(=O)c1ccc(Br)o1)NC1CCCCC1	·	0%	·
CC(C)(C)CC(=O)NC(=S)N1CCCCCC1	6	0%	-5%
CCCCNc1oc(-c2ccc(OC)cc2)nc1S(=O)(=O)c1ccccc1	-8	22µM*	?
CN(CCCNS(=O)(=O)c1cccc2cccnc12)Cc1ccccc1	-8	14µM*	-12%
O=C(c1cccc(F)c1)N1CCC2(CCCN(c3ccncc3)C2)CC1	·	-5%	-14%
Cc1cccc(C)c1N1CCN(c2ccc3nnc(C(F)(F)F)n3n2)CC1	15	?	-7%
Cc1nc2sc3c(c2c(=O)o1)CCC3	-4	25µM*	20µM*
c1ccc2c(CSc3ncnc4nc[nH]c34)cccc2c1	·	-2%	·
CCN(CC)C(=O)CSc1nc2ncc(Cl)cc2[nH]1	?	?	13µM*
Cc1nc2[nH]c(=S)[nH]c2cc1Br	3	18µM*	?
COC(=O)c1ccccc1NC(=O)CNc1cc(OC)c(OC)cc1C	?	10µM*	-15%
CCc1nnc(NC(=O)CSc2nc3cccnc3n2Cc2ccccc2)s1	?	-2%	-16%
CCn1c2ccccc2n2c(=O)c(=O)n(CC(=O)Nc3ccc(C(C)C)cc3)nc12	34	?	?
